Experimental data reported in the supplement of paper PMC6555819.

Legend:
Assay in all cases: PBM binding z-score (relative to random genomic background probes); higher = stronger binding; sequences stand for … in GC…GCGATTGACAGCGTAGAATGAAGG
[1] = test system: FXR:RXRa (NR concentration 270 nM, RXRa partner concentration 90 nM)
How it was run: (§1)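 Ligand-free nuclear receptor dimers were applied to custom Agilent 4×180K protein-binding microarrays whose double-stranded probes carried direct-repeat seeds, single-nucleotide variants, half-site ablations and random human genomic background sequences in 34-nt variable regions. Incubation lasted 1 h. Binding z-scores were computed against the random background probes from regression-normalized fluorescence.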

[2] = test system: LXRa:RXRa (NR concentration 270 nM, RXRa partner concentration 90 nM)
How it was run: as §1

[3] = test system: LXRa homodimer (NR concentration 270 nM)
How it was run: as §1

[4] = test system: LXRb:RXRa (NR concentration 270 nM, RXRa partner concentration 90 nM)
How it was run: as §1

[5] = test system: LXRb homodimer (NR concentration 270 nM)
How it was run: as §1

[6] = test system: PPARa:RXRa (NR concentration 270 nM, RXRa partner concentration 90 nM)
How it was run: as §1

[7] = test system: PPARg:RXRa (NR concentration 180 nM, RXRa partner concentration 90 nM)
How it was run: as §1

[8] = test system: PPARg:RXRa 270nM:90nM, anti-RXR (NR concentration 270 nM, RXRa partner concentration 90 nM)
How it was run: as §1

[9] = test system: PPARg:RXRa 30nM:10nM, anti-RXR (NR concentration 30 nM, RXRa partner concentration 10 nM)
How it was run: as §1

[10] = test system: PPARg:RXRa 90nM:30nM, anti-RXR (NR concentration 90 nM, RXRa partner concentration 30 nM)
How it was run: as §1

[11] = test system: PPARg:RXRa DBDmut IVT, anti-RXR (DBD mutation: RXRa K156A/R161A, NR concentration 270 nM, RXRa partner concentration 90 nM)
How it was run: as §1

[12] = test system: PPARg:RXRa IVT, anti-PPARg (NR concentration 270 nM, RXRa partner concentration 90 nM)
How it was run: as §1

[13] = test system: PPARg DBDmut:RXRa IVT, anti-PPARg (DBD mutation: PPARg1 K132A/R137A, NR concentration 270 nM, RXRa partner concentration 90 nM)
How it was run: as §1

[14] = test system: PPARg DBDmut IVT, anti-PPARg (DBD mutation: PPARg1 K132A/R137A, NR concentration 270 nM)
How it was run: as §1

[15] = test system: PPARg homodimer (NR concentration 180 nM)
How it was run: as §1

[16] = test system: PXR:RXRa (NR concentration 270 nM, RXRa partner concentration 90 nM)
How it was run: as §1

[17] = test system: PXR homodimer (NR concentration 270 nM)
How it was run: as §1

[18] = test system: RARa:RXR (NR concentration 270 nM, RXRa partner concentration 90 nM)
How it was run: as §1

[19] = test system: RARa homodimer (NR concentration 270 nM)
How it was run: as §1

[20] = test system: RARb:RXRa (NR concentration 270 nM, RXRa partner concentration 90 nM)
How it was run: as §1

| Sequence | PBM binding z-score [1] | PBM binding z-score [2] | PBM binding z-score [3] | PBM binding z-score [4] | PBM binding z-score [5] | PBM binding z-score [6] | PBM binding z-score [7] | PBM binding z-score [8] | PBM binding z-score [9] | PBM binding z-score [10] | PBM binding z-score [11] | PBM binding z-score [12] | PBM binding z-score [13] | PBM binding z-score [14] | PBM binding z-score [15] | PBM binding z-score [16] | PBM binding z-score [17] | PBM binding z-score [18] | PBM binding z-score [19] | PBM binding z-score [20] |
| --- | --- | --- | --- | --- | --- | --- | --- | --- | --- | --- | --- | --- | --- | --- | --- | --- | --- | --- | --- | --- |
| CTCGAAAGGTCGTGCTCAGGTGAGTCTACCAAAC | 4.93 | 3.85 | 0.251 | 3 | 0.082 | 4.65 | 2.04 | 3.85 | 0.42 | 2.48 | 1.08 | 1.81 | -0.131 | -0.101 | 1.24 | 3.07 | 0.183 | 3.94 | -0.14 | 3.86 |
| ATCTCTAGGTAAGACTGAGTTCAGTGAAGAACGC | 0.449 | 0.657 | 0.601 | 0.352 | 0.691 | 0.568 | -0.0566 | 0.369 | 0.167 | 0.0734 | 1.52 | 1.3 | 0.582 | 0.923 | 0.874 | 2.66 | 3.46 | 0.632 | 0.634 | 0.692 |
| CCAGACAGCTGAGAAGGTAACTCAGCCTCGATTA | -0.225 | -0.563 | -0.25 | -0.499 | -0.831 | -0.574 | -0.129 | -0.555 | -0.623 | -0.881 | -0.628 | -0.629 | -0.497 | -0.867 | 0.219 | -0.733 | 0.0352 | -0.488 | -0.132 | -1.71 |
| TAGACTAGGTCAGATCGGGCCAGTATACGCTATA | 1.54 | 0.872 | -0.254 | 0.626 | 0.289 | 2.47 | 3.05 | 2.82 | 1.07 | 2.03 | 4.39 | 5.26 | 1.46 | 0.155 | 0.192 | 0.932 | -0.501 | 1.18 | -0.174 | 2.99 |
| CCTACTGGGGCATTCAGAGGTCATTGATCATATG | 3.08 | 4.37 | 6.25 | 3.91 | 0.359 | 4.07 | 3.34 | 4.13 | 1.23 | 3.12 | 4.5 | 5.15 | 0.018 | 0.266 | 2.6 | 5.08 | 2.1 | 4.67 | 0.372 | 3.45 |
| TCTCGGAGGAGACGAAGGTCAGAGCTTTCCAGAG | 0.255 | 0.507 | -0.124 | 0.569 | -1.39 | 1.62 | -0.069 | 1.26 | 1.84 | 1.51 | 0.916 | -0.157 | -0.48 | -1.43 | 0.692 | 1.01 | -0.222 | 1.5 | -0.817 | 2.37 |
| CTCGAAAGATCGTGCTCAGGTGAGTATACCAAAC | -0.102 | -0.388 | -0.396 | -0.276 | -0.402 | -0.384 | -0.161 | -0.399 | -0.236 | -0.424 | -0.285 | -0.0174 | -0.0381 | 0.428 | 0.0271 | -0.467 | -0.289 | -0.00355 | -0.239 | -0.0571 |
| GATACCGGGTCAGCTAGAGGCCAGAGTATGGAAA | 2.65 | 1.51 | -0.9 | 1.21 | -1.03 | 3.5 | 2.92 | 2.42 | 0.487 | 1.18 | 0.693 | 2.49 | -0.62 | -0.769 | 1.94 | 2.41 | -0.56 | 3.53 | -0.152 | 3.28 |
| TAGCCTAGGTCTTTGGGCCAGTATAGTACGCATC | -0.684 | -0.824 | -0.792 | -0.788 | -0.858 | -1.04 | 0.0223 | -0.571 | -0.609 | -0.513 | -0.223 | 0.546 | -1.01 | -0.496 | -0.656 | -0.782 | -0.961 | -0.806 | -0.737 | -0.161 |
| AGTCAAAGTTTAGGACGAGGTAACGTAAAGCACG | 0.493 | -0.103 | -0.205 | -0.158 | -0.175 | 0.331 | 0.904 | 0.793 | 0.252 | 0.625 | -0.369 | 0.311 | 0.476 | 0.0826 | 0.281 | 0.168 | -0.0643 | 0.219 | 0.258 | 1.41 |
| TCTTGTAGATCAAAGGTTAAGAGAGCCGAAGCCT | 1.58 | 1.77 | 0.0362 | 1.91 | -0.272 | 4.75 | 8.74 | 8.28 | 8.05 | 8.92 | 1.9 | 3.87 | 0.236 | -0.197 | 0.759 | 1.87 | -0.162 | 3.06 | 0.341 | 1.9 |
| GCTACAGGGTCAAGGCCAGAGTACGCGTATTGAT | 6.86 | 3.95 | -0.363 | 3.53 | -0.375 | 5.71 | 5.03 | 4.94 | 1.93 | 3.59 | 2.54 | 3.15 | -0.313 | 0.11 | 2.84 | 4 | 0.0658 | 4.7 | 0.58 | 4.59 |
| CGAACTAGGTCAAGGACAGTGAGTCTCCGCACGC | 3.12 | 1.84 | -0.202 | 0.891 | -0.739 | 4.6 | 7.31 | 6.21 | 3.52 | 5.83 | 8.24 | 8.49 | 4.66 | 1.15 | 1.2 | 0.826 | -0.0553 | 1.87 | -0.462 | 3.83 |
| TCTATCAGTTGAAGGGCAACCGACGAGTCCGTTT | 0.369 | 0.777 | -0.273 | 0.501 | -0.0897 | 0.935 | 0.152 | 2 | 3.44 | 2.89 | 2.02 | 0.545 | -0.244 | 0.0205 | 0.44 | 0.571 | 0.541 | 0.596 | 0.00832 | 1.63 |
